Laboratory results taken from PubChem BioAssay (NCATS).
Records with an inconclusive call do not appear. Calls of active or inactive are those of the source. Unless noted, calls come from the whole dose curve; as a rule, active = well fitted curve in the direction sought with a large enough effect in the repeat runs; inconclusive = weak or mixed curves; inactive = no such curve, though single readings can be large; an effect the other way counts as inactive or inconclusive.

What was measured:
[1] = Primary qHTS for small molecule stabilizers of the endoplasmic reticulum resident proteome: Secreted ER Calcium Modulated Protein (SERCaMP) assay (AID 1508630; active = well fitted curve in the direction sought with a large enough effect; an effect the other way counts as inactive or inconclusive; note: % is set by controls: 0 for no effect and ±100 for the full control effect)
Method in brief: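 GLuc-SERCaMP-expressing SH-SY5Y cells, pretreated 16 h with compound, are challenged with thapsigargin to empty ER calcium stores; after 4 h, coelenterazine is added directly to the medium and luminescence is imaged.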

[2] = A High-Content qHTS Against Drug Library for the Identification of Small Molecules that Inhibit DYT1 Early Onset Primary Dystonia-Associated Cell Pathology (AID 1645839; calls by dose curve; note: series mostly up to about 46 µM)
Method in brief: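 Readout: %pathology, the punctate EGFP-TorsinA distribution from imaging, as the primary channel and cell count as the toxicity counterscreen. HEK293 Flp-In cells expressing delE TorsinA were induced with tetracycline and treated with compound for 48 h.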

[3] = target: Cytochrome P450 2D6 (Homo sapiens) (UniProt P10635); test: Cytochrome P450 family 2 subfamily D member 6 (CYP2D6) small molecule antagonists: luciferase biochemical (cell-free) qHTS assay (AID 1645840); note: nearly all actives have a fitted effect of over 55% in size; note: potency is the fitted concentration of half-maximal effect; for activity change, negative = inhibition: series mostly up to about 57 µM; % is set by controls: 0 for no effect and ±100 for the full control effect
Method in brief: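 P450-Glo luminescent screen: recombinant CYP2D6 enzyme–proluciferin substrate mix preincubated with compound 10 min at room temperature, then NADPH regeneration added for 1 h at room temperature. Detection reagent added for 20 min; luciferin light read as relative luminescence units.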

[4] = target: Cytochrome P450 2C9 (Homo sapiens) (UniProt P11712); test: Cytochrome P450 family 2 subfamily C member 9 (CYP2C9) small molecule antagonists: luciferase biochemical (cell-free) qHTS assay (AID 1645842); note: nearly all actives have a fitted effect of over 55% in size; note: potency is the fitted concentration of half-maximal effect; for activity change, negative = inhibition: series mostly up to about 57 µM; % is set by controls: 0 for no effect and ±100 for the full control effect
Method in brief: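 Luminescence, after 20 min with luciferin detection reagent, reflected CYP2C9 turnover during a 1 h NADPH-driven reaction at 37C. Enzyme-substrate mix contained 0.4% bovine serum albumin and was preincubated with compound 10 min at room temperature.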

[5] = target: Cytochrome P450 3A4 (Homo sapiens) (UniProt P08684); test: Cytochrome P450 family 3 subfamily A member 4 (CYP3A4) small molecule antagonists: luciferase qHTS assay (AID 1645841); note: nearly all actives have a fitted effect of over 45% in size
Method in brief: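 P450-Glo CYP3A4 enzyme with proluciferin substrate was preincubated with DMSO-dissolved compounds for 10 min at room temperature. NADPH regeneration solution started a 1 h reaction. Detection reagent stopped it, and luminescence was read after 20 min.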

Papain (Carica papaya) = Papain (Carica papaya) (UniProt P00784); test: Primary qHTS assay for inhibitors of the protease papain (AID 1645873; active = well fitted curve in the direction sought with a large enough effect; an effect the other way counts as inactive or inconclusive;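 note: papain turnover of Z-FR-AMC read as the AMC fluorescence gain over 10 min; series mostly up to about 50 µM; % is set by controls: 0 for no effect and ±100 for the full control effect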)
[6] = target: N-terminal Xaa-Pro-Lys N-methyltransferase 1 (Homo sapiens) (UniProt Q9BV86); test: Confirmatory qHTS for Inhibitors of N-terminal methyltransferase 1 (NTMT1): MTaseGlo Assay (AID 1645874; active = well fitted curve in the direction sought with a large enough effect; an effect the other way counts as inactive or inconclusive; note: potency is the fitted concentration of half-maximal effect; nearly all actives have a fitted effect of over 65% in size); conditions: NTMT1 enzyme, MTase-Glo SAH luminescence
Method in brief: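 Luminescent MTase-Glo read-out of SAH. 125 nM NTMT1, 100 uM SAM, 1 uM SPKRIA substrate, 30 min RT reaction after 15 min compound preincubation. Normalized to no-enzyme and DMSO controls; Hill fit.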

Cytochrome P450 3A4 (Homo sapiens), sequence (P08684 whole entry, looked up): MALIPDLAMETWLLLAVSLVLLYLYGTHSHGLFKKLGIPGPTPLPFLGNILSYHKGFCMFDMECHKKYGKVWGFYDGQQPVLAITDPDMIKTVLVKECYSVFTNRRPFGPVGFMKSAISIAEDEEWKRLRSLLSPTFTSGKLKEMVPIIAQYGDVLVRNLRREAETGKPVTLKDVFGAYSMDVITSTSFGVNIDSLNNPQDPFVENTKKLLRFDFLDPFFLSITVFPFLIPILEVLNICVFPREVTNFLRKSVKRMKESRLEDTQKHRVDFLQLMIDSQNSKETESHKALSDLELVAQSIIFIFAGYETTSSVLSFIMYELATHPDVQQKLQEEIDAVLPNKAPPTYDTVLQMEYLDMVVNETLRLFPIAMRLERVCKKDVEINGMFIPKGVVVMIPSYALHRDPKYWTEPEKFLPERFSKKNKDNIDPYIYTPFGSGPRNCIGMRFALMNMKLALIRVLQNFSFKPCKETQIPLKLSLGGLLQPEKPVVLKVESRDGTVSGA
Cytochrome P450 2D6 (Homo sapiens), sequence (P10635 whole entry, looked up): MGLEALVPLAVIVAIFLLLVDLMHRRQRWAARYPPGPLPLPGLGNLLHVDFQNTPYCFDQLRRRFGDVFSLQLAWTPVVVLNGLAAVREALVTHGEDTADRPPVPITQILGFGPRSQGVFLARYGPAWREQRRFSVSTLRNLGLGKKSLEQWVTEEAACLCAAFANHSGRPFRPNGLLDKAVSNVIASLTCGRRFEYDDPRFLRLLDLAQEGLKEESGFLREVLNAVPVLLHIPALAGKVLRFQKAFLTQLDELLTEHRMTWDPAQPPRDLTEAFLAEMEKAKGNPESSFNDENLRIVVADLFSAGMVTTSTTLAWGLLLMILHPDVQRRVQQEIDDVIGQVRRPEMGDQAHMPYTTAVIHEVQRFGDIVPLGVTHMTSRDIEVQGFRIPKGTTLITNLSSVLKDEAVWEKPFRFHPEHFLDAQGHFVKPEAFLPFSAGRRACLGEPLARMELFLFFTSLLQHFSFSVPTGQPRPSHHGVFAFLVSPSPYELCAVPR
Cytochrome P450 2C9 (Homo sapiens), sequence (P11712 whole entry, looked up): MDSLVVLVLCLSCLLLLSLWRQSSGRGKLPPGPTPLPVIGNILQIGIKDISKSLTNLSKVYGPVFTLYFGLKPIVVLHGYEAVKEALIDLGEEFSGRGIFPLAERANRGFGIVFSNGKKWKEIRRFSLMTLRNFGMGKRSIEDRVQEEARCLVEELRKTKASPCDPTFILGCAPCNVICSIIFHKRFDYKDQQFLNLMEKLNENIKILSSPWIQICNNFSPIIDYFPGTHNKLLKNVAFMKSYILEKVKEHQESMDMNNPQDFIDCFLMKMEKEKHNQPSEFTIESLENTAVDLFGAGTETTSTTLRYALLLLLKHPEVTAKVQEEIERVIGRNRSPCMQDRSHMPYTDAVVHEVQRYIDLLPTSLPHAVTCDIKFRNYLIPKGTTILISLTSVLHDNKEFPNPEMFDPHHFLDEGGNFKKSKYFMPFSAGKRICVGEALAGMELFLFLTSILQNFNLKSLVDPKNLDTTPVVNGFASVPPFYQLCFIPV
Papain (Carica papaya), sequence (P00784 whole entry, looked up): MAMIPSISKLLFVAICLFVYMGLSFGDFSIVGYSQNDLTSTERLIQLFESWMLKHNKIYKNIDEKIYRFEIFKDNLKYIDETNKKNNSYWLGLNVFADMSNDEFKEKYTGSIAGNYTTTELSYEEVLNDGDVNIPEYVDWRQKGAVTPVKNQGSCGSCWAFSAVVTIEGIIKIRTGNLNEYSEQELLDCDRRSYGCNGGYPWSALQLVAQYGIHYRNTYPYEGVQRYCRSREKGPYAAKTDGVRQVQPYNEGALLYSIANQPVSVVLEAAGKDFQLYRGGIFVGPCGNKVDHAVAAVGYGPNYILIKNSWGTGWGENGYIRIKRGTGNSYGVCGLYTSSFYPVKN
N-terminal Xaa-Pro-Lys N-methyltransferase 1 (Homo sapiens), sequence (Q9BV86 whole entry, looked up): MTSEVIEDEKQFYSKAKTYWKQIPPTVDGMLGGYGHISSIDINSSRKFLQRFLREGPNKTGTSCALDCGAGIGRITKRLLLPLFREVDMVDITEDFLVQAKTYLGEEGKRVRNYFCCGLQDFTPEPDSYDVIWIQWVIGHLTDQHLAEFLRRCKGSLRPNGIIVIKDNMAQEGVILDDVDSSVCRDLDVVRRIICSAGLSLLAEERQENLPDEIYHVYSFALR

NC(CSCC(=O)O)C(=O)O (centres undefined)
inactive: Potency [1] | Potency [2] | Potency [3] | Potency [4]

O=C(O)[C@@H]1CSCN1
inactive: Potency [1] | Potency [2] | Potency [3] | outcome [5] | Potency [4]

[O-][n+]1cccc(CO)c1
inactive: Potency [1] | Potency [2] | Potency [3] | Potency [4]

NS(=O)(=O)c1cc2c(cc1Cl)NC(CSCc1ccccc1)=NS2(=O)=O
active: Potency [3] 13.8 µM | Potency [4] 5.49 µM
inactive: Potency [1] | Potency [2]

O=C(O)c1ccccc1-c1ccc(C(F)(F)F)cc1
inactive: Potency [1] | Potency [2] | Potency [3] | Potency [4]

C[C@@H]1CN(c2c(F)c(F)c3c(=O)c(C(=O)O)cn(C4CC4)c3c2F)C[C@H](C)N1
inactive: Potency [1] | Potency [2] | Potency [3] | Potency [4]

CCN(CC)CCNC(C(=O)OCCC(C)C)c1ccccc1 (centres undefined)
active: Potency [3] 0.776 µM
inactive: Potency [1] | Potency [2] | Potency [4]

CCCCCCCCCCCCCCCCCCOCC(O)CO (centres undefined)
inactive: Potency [1] | Potency [2] | Potency [3] | Potency [4]

CC(=O)O[C@@]12CO[C@@H]1C[C@H](O)[C@@]1(C)C(=O)[C@H](O)C3=C(C)[C@@H](OC(=O)[C@H](O)[C@@H](NC(=O)OC(C)(C)C)c4ccccc4)C[C@@](O)([C@@H](OC(=O)c4ccccc4)[C@H]21)C3(C)C
inactive: Potency [1] | Potency [2] | Potency [3] | Potency [4]

CC[N+](CC)(CC)CCOc1ccc(/C=C/c2ccccc2)cc1
inactive: Potency [1] | Potency [2] | Potency [4]
active: Potency [3] 0.617 µM

O=c1cc[nH]c(=S)[nH]1
inactive: Potency [1] | Potency [2] | Potency [3] | Potency [4]

CC1(C)Oc2ccc(C#N)cc2[C@@H](N2CCCC2=O)[C@@H]1O
inactive: Potency [1] | Potency [2] | Potency [3] | Potency [4]

O=C(O)Cc1sc(-c2ccccc2)nc1-c1ccc(Cl)cc1
inactive: Potency [1] | Potency [2] | Potency [3]
active: Potency [4] 4.9 µM

NCCNCCNCCNCCN
inactive: activity change, negative = inhibition [1] -1.31% [at 7.35 µM] | % pathology change, negative = correction [2] 14.9% [at 9.22 µM] | activity change, negative = inhibition [3] 12.4% [at 11.5 µM] | activity change, negative = inhibition [4] 18.2% [at 11.5 µM]

O=c1cc[nH]c(=O)[nH]1
inactive: Potency [1] | Potency [2] | Potency [3] | Potency [4]

OCC(CO)N[C@H]1C[C@](O)(CO)[C@@H](O)[C@H](O)[C@H]1O
inactive: Potency [1] | Potency [2] | Potency [3] | Potency [4]

CCN(CC)C(=O)Nc1ccc(OCC(O)CNC(C)(C)C)c(C(C)=O)c1 (centres undefined)
inactive: Potency [1] | Potency [2] | Potency [3] | Potency [4]

C=Cc1c(C)c2cc3[nH]c(cc4nc(cc5nc(cc1[nH]2)C(C)=C5CCC(=O)O)C(CCC(=O)O)=C4C)c(C)c3C=C
active: Potency [6] 34.5 µM
inactive: Potency [1] | Potency [2] | Potency [3] | outcome [5] | Potency [4] | Potency (Papain (Carica papaya))

CN(C)CCN(Cc1ccccc1)c1ccccn1
active: Potency [3] 0.174 µM
inactive: Potency [1] | Potency [2] | Potency [4]

CCN(CC)CCNC(=O)c1cc(Cl)c(N)cc1OC
active: Potency [3] 15.5 µM
inactive: Potency [1] | Potency [2] | outcome [5] | Potency [4] | Potency (Papain (Carica papaya))

O=C(Oc1ccccc1C(=O)O)c1ccccc1O
inactive: Potency [1] | Potency [2] | Potency [3] | Potency [4]

CC(C)(C)NCC(O)COc1ccc(NC(=O)NC2CCCCC2)cc1 (centres undefined)
inactive: Potency [1] | Potency [2] | Potency [3] | Potency [4]

C[C@]12CC[C@@H]3c4ccc(O)cc4CC[C@H]3[C@@H]1CC[C@@H]2OC(=O)CCC1CCCC1
active: Potency [4] 19 µM
inactive: Potency [1] | Potency [2] | Potency [3]

c1ccc2c(CC3=NCCN3)cccc2c1
inactive: Potency [1] | Potency [2] | outcome [5] | Potency [4]
active: Potency [3] 15.5 µM

CC(C)(C)C(=O)C(Oc1ccc(Cl)cc1)n1ccnc1 (centres undefined)
active: Potency [3] 17.4 µM | Potency [4] 2.75 µM
inactive: Potency [1] | Potency [2]

CCC(=O)c1ccc(O)cc1
inactive: Potency [1] | Potency [2] | Potency [3] | Potency [4]

C[C@H]1O[C@H](O[C@H]2[C@H](O)[C@@H](O)[C@@H](O[C@H]3[C@H](O)[C@@H](O)[C@H](O)O[C@@H]3CO)O[C@@H]2CO)[C@H](O)[C@@H](O)[C@@H]1N[C@H]1C=C(CO)[C@@H](O)[C@H](O)[C@H]1O
inactive: Potency [1] | Potency [2] | Potency [3] | Potency [4]

O=C(O)CN1C(=O)c2cccc3cccc(c23)C1=O
inactive: Potency [1] | Potency [2] | Potency [3] | Potency [4]

CC(=O)CCC(=O)O
inactive: Potency [1] | Potency [2] | Potency [3] | Potency [4]

C[C@H]1O[C@@H](n2cc(F)c(=O)[nH]c2=O)[C@H](O)[C@@H]1O
inactive: Potency [1] | Potency [2] | Potency [3] | Potency [4]

COC(=O)[C@H]1[C@H]2C[C@@H]3c4[nH]c5cc(OC)ccc5c4CCN3C[C@H]2C[C@@H](OC(=O)COc2ccc(OC)cc2)[C@@H]1OC
active: Potency [3] 9.77 µM
inactive: Potency [1] | Potency [2] | Potency [4]

O=C1O[C@H](CO)[C@@H](O)[C@H](O)[C@H]1O
inactive: Potency [1] | Potency [2] | Potency [3] | Potency [4]

Nc1ccc(S(=O)(=O)Nc2ccccc2)cc1
inactive: Potency [1] | Potency [2] | Potency [3] | Potency [4]
